In general, AC50 refers to the concentration giving half of the maximal activity seen.

Consider 15 molecules from PubChem BioAssay (EPA / NIEHS).

Experiment [1] deals with rat Mineralocorticoid Receptor (MR), Nr3c2 (gene 25672) (UniProt P22199). As to the kind of experiment: NVS_NR_rMR: NovaScreen (NVS) Nuclear Receptor Binding Assay for rat Mineralocorticoid Receptor (MR) (AID 2283355). In short, it runs like this: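 Radioligand displacement, scintillation readout; tissue source adrenalectomized rat brain supernatant. Read 24 h post-dose. Screened in duplicate at 25 uM, DMSO negative control, controls on every plate; actives re-run in concentration series.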

Experiment [2] concerns the target human Peroxisome Proliferator-activated Receptor alpha (PPARa), PPARA (gene 5465) (UniProt Q07869). Put plainly: NVS_NR_hPPARa: NovaScreen (NVS) Nuclear Receptor Binding Assay for human Peroxisome Proliferator-activated Receptor alpha (PPARa) (AID 2283359).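 Further: activity means loss of TR-FRET signal versus DMSO baseline.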 The essentials: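 TR-FRET signal measured at 1 h post-dosing; loss-of-signal versus DMSO negative control taken as activity. Extracted gene-protein, cell-free format. Initial single-point duplicates at 25 uM, then concentration-response retests.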

For experiment [3], the target named is Retinoic acid receptor alpha (Homo sapiens) (UniProt P10276). As to the kind of experiment: NVS_NR_hRARa_Agonist: NovaScreen (NVS) Nuclear Receptor Binding Assay for human Retinoic Acid Alpha Receptor Agonism (RAR) (AID 2283361). The essentials: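 TR-FRET signal, 2 h post-dosing; cell-free extracted protein; DMSO = baseline, positive fitting direction; 25 uM single-point duplicate, then concentration series for actives.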

The target in experiment [4] is rat Androgen Receptor (AR), Ar (gene 24208) (UniProt P15207). As to the kind of experiment: NVS_NR_rAR: NovaScreen (NVS) Nuclear Receptor Binding Assay for rat Androgen Receptor (AR) (AID 2283366). The essentials: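 Actives from a duplicate single-concentration (25 uM) primary run went on to concentration series. Displacement of radioligand was counted by filtration and scintillation, 18 h post-dose, using prostate extracts from testosterone-pretreated rats, with DMSO as baseline.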

Experiment [5] deals with Peroxisome proliferator-activated receptor gamma (Homo sapiens) (UniProt P37231). Put plainly: NVS_NR_hPPARg: NovaScreen (NVS) Nuclear Receptor Binding Assay for human Peroxisome Proliferator-activated Receptor gamma (PPARg) (AID 2283370). The essentials: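 Fluorescence polarization measures competitive binding to extracted PPARg in a cell-free format. Reading is taken at 2 h; activity is signal loss relative to DMSO. Screening at 25 uM in duplicate preceded confirmatory dose series.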

The target in experiment [6] is human Dopamine Transporter (DAT), SLC6A3 (gene 6531) (UniProt Q01959). Put plainly: NVS_TR_hDAT: NovaScreen (NVS) Transporter Assay for human Dopamine Transporter (DAT) (AID 2283374).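 Further: activity means loss of bound radioligand signal relative to DMSO.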 In short, it runs like this: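 hDAT membranes + tritiated/iodinated radioligand, competitive displacement; 1 h; filter scintillation readout. Single conc 25 uM (duplicate), then conc-response for actives. DMSO = negative control.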

For experiment [7], the target named is Estrogen receptor (Homo sapiens) (UniProt P03372). As to the kind of experiment: OT_ER_ERaERa_0480: Odyssey Thera (OT) 8-hour HEK293T Protein-Complementation Assay for Estrogen Receptor-alpha/-alpha Homodimer (AID 2283351).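 Further: rise in fluorescence from reassembled reporter fragments on ERα LBD homodimer in nucleus or whole cell.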 In short, it runs like this: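 Measures ERα LBD (aa 310-547) homodimer complementation in stably transfected HEK293T at 8 h post-dose, with fluorescence intensity quantified on a laser scanning cytometer relative to DMSO controls.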

Experiment [8] has as its target Androgen Receptor/SRC-1 Co-activator, AR (gene 367) (UniProt P10275). Put plainly: OT_AR_ARSRC1_0960: Odyssey Thera (OT) 16-hour HEK293T Protein-Complementation Assay for Androgen Receptor/SRC-1 Co-activator (AID 2283353).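 Further: actives raise the signal above DMSO so potency reflects increased AR and SRC-1 complex.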 The essentials:
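Sixteen-hour cell assay: Venus halves fused to AR and SRC-1 in HEK293T report binding. Images at 488/635 nm give an N/C ratio in the 488 nm channel over ≥400 cells, analysed as signal increase over DMSO.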

Experiment [9] shares this target. Put plainly: OT_AR_ARSRC1_0480: Odyssey Thera (OT) 8-hour HEK293T Protein-Complementation Assay for Androgen Receptor/SRC-1 Co-activator (AID 2283354).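 Further: hits raise the complementation signal above DMSO so AC50 marks enhancers.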 The essentials:
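Split-Venus PCA, stable HEK293T, AR/SRC-1 fusions; 8 h exposure. Readout: 488nm N/C fluorescence ratio, ≥400 cells/image; fitted upward vs DMSO baseline.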

Experiment [10] concerns the target T1, Estrogen receptor (Homo sapiens) + Estrogen receptor beta (Homo sapiens) (UniProt P03372+Q92731). As to the kind of experiment: OT_ER_ERaERb_1440: Odyssey Thera (OT) 24-hour HEK293T Protein-Complementation Assay for Estrogen Receptor-alpha/-beta Homodimer (AID 2283356).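 Further: heteromer of ER alpha and ER beta binding domains; hits raise reporter fluorescence and both agonists and antagonists give an increase.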 The essentials:
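Heterodimerisation of ERα (aa 310-547) and ERβ (aa 263-489) ligand binding domains was tracked as fluorescence gain in stably transfected HEK293T cells following 24 h dosing, normalised to DMSO controls.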

Experiment [11] concerns the target Estrogen receptor beta (Homo sapiens) (UniProt Q92731). As to the kind of experiment: OT_ER_ERbERb_0480: Odyssey Thera (OT) 8-hour HEK293T Protein-Complementation Assay for Estrogen Receptor-beta/-beta Homodimer (AID 2283357).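 Further: active means signal gain over DMSO baseline.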 The essentials:
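Homodimerization of ER-beta LBD measured by protein-fragment complementation in HEK293T; 8 h dosing; fixed, Draq5 counterstain; fluorescence intensity gain over DMSO baseline, positive fitting direction; laser scanning cytometry.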

Experiment [12] deals with Glucocorticoid receptor (Homo sapiens) (UniProt P04150). As to the kind of experiment: NVS_NR_hGR: NovaScreen (NVS) Nuclear Receptor Binding Assay for human Glucocorticoid Receptor (GR) (AID 2283363).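 On AC50: activity is loss of specific radioligand binding signal relative to DMSO.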 The essentials: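 Filter scintillation readout of tritiated/iodinated radioligand displaced by test chemical; cell-free extracted protein; 16 h. DMSO = negative control/baseline. Duplicate single-point 25 uM screen, then concentration-response on actives.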

For experiment [13], the target named is Nuclear receptor subfamily 1 group I member 2 (Homo sapiens) (UniProt O75469). As to the kind of experiment: NVS_NR_hPXR: NovaScreen (NVS) Nuclear Receptor Binding Assay for human Pregnane X Receptor (PXR) (AID 2283365).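 Further: a drop in FRET signal versus DMSO baseline means the compound binds.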 The essentials:
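Binding was measured by time-resolved fluorescence resonance energy transfer after a 2 h exposure of extracted human PXR protein without cells. Compounds were first tested at 25 uM in duplicate, with concentration series for actives; DMSO defined baseline.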

Experiment [14] concerns the target T1, Estrogen receptor (Homo sapiens) + Estrogen receptor beta (Homo sapiens). Put plainly: OT_ER_ERaERb_0480: Odyssey Thera (OT) 8-hour HEK293T Protein-Complementation Assay for Estrogen Receptor-alpha/-beta Heterodimer (AID 2283352). In short, it runs like this:
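Increase in mean fluorescence intensity, measured by laser scanning plate cytometry, reported ER-alpha/ER-beta LBD complementation in HEK293T cells after 8 h chemical exposure. DMSO served as baseline; basal signal is low, punctate and cytoplasmic.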

In experiment [15] the target is PGR (gene 5241) (UniProt P06401). Put plainly: NVS_NR_hPR: NovaScreen (NVS) Nuclear Receptor Binding Assay for human Progestron Receptor (PR) (AID 2283360).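 Further: active means loss of bound radioligand signal versus DMSO baseline.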 In short, it runs like this:
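T47D lysate; tritiated or iodinated radioligand; scintillation count at 18 h. DMSO = negative control/baseline. Primary: 25 uM, duplicate. Secondary: concentration series for actives.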

For experiment [16], the target named is rat Serotonin Transporter (SERT), Slc6a4 (gene 25553) (UniProt P31652). Put plainly: NVS_TR_rSERT: NovaScreen (NVS) Transporter Assay for rat Serotonin Transporter (SERT) (AID 2283375). The essentials: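 Steps: rat forebrain membranes dosed with chemical (25 uM duplicate primary; concentration series for actives); 1 h incubation; labelled ligand bound, filtered, counted by scintillation. Activity scored as signal loss vs DMSO.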

Experiment [17] has as its target Retinoic acid receptor alpha (Homo sapiens) (UniProt P10276). Put plainly: NVS_NR_hRAR_Antagonist: NovaScreen (NVS) Nuclear Receptor Binding Assay for human Retinoic Acid Alpha Receptor Antagonism (RAR) (AID 2283358). In short, it runs like this:
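Read-out: time-resolved FRET binding signal, 2 h post-dose, cell-free extracted protein. Antagonism scored as signal loss versus DMSO negative control. Primary single-concentration screen at 25 uM in duplicate; concentration series for actives.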

For experiment [18], the target named is human Thyroid Receptor Alpha (TRa), THRA (gene 7067) (UniProt P10827). Put plainly: NVS_NR_hTRa_Antagonist: NovaScreen (NVS) Nuclear Receptor Binding Assay for human Thyroid Receptor Alpha Antagonism (TRa) (AID 2283362). In short, it runs like this: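 Chemicals were first screened in duplicate at 25 uM, then actives were retested in concentration series. Binding to the extracted receptor was measured 1 h after dosing by AlphaLISA chemiluminescence, with decreased signal versus DMSO scored as activity.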

Results filed as inconclusive are left out. The source made the active and inactive calls. How the source made its calls: active means hit-call score of the fitted dose curve at least 0.9, where 1 is the maximum; inconclusive means response in the unintended direction; inactive means score below 0.9.

human Peroxisome Proliferator-activated Receptor alpha (PPARa), PPARA (gene 5465), sequence (Q07869 whole entry, looked up): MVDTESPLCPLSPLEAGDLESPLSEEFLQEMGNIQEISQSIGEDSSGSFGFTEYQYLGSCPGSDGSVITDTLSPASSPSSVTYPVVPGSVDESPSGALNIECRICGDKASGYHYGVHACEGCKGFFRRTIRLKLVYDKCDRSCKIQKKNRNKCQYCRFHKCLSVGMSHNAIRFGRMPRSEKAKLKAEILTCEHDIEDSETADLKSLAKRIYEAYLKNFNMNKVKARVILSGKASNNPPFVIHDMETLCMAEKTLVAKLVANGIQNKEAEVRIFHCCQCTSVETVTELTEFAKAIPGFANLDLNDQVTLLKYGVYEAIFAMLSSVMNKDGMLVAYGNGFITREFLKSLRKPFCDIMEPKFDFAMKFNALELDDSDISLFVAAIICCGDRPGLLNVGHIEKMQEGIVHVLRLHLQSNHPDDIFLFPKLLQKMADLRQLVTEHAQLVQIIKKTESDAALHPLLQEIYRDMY
Estrogen receptor (Homo sapiens), sequence (P03372 whole entry, looked up, the tested form may be a part): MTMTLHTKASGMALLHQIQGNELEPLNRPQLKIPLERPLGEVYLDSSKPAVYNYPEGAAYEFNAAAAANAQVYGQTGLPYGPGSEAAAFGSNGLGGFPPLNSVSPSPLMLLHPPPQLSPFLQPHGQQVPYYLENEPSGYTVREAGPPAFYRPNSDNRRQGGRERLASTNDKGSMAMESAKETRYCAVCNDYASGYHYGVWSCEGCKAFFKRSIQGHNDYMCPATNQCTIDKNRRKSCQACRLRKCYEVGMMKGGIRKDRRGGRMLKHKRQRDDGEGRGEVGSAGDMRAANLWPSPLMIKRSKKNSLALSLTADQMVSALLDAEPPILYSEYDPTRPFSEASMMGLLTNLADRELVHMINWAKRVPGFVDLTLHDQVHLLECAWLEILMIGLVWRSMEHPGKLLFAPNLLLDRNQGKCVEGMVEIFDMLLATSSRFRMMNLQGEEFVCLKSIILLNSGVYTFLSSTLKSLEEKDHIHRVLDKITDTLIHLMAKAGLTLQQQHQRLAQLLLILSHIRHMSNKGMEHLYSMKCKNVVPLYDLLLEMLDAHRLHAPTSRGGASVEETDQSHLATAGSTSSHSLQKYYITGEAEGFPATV
T1 sequence (P03372 whole entry, looked up, the tested form may be a part): as above
T1 sequence (Q92731 whole entry, looked up, the tested form may be a part): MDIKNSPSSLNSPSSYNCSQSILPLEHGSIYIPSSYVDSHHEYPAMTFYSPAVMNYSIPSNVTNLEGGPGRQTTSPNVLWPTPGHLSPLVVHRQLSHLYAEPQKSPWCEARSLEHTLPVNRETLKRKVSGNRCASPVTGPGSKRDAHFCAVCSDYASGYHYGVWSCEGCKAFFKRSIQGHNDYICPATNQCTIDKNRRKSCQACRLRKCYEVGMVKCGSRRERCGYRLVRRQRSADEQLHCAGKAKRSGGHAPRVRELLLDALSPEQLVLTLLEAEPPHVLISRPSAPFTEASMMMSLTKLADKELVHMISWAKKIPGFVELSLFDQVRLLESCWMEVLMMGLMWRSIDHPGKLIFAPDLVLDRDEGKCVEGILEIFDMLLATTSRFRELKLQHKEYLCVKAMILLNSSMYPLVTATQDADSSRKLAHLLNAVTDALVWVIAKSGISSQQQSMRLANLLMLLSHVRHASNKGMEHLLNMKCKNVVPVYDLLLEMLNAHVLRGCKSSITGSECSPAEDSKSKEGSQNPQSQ
Androgen Receptor/SRC-1 Co-activator, AR (gene 367), sequence (P10275 whole entry, looked up, the tested form may be a part): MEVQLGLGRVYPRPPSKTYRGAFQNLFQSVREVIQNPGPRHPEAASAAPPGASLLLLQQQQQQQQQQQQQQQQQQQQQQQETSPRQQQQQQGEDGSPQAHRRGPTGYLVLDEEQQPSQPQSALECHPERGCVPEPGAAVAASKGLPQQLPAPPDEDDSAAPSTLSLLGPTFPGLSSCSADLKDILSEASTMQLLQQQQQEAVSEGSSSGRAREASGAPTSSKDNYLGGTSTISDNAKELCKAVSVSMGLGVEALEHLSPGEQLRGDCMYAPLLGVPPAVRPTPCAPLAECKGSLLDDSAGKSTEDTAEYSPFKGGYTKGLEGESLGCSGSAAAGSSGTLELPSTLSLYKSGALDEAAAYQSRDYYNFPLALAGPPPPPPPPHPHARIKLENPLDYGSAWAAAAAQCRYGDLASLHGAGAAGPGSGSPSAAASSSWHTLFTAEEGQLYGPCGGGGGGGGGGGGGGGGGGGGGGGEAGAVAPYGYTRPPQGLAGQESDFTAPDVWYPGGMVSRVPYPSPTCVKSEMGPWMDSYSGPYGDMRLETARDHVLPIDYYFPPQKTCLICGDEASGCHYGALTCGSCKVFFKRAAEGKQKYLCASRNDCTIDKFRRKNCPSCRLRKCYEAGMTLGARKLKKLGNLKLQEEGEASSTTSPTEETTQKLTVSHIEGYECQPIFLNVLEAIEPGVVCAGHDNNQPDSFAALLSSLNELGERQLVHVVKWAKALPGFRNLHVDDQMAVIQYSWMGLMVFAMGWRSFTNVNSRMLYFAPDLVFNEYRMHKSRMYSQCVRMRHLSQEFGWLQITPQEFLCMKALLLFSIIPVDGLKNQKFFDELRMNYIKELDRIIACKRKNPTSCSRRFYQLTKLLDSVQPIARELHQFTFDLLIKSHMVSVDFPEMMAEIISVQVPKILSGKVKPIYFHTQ
Nuclear receptor subfamily 1 group I member 2 (Homo sapiens), sequence (O75469 whole entry, looked up): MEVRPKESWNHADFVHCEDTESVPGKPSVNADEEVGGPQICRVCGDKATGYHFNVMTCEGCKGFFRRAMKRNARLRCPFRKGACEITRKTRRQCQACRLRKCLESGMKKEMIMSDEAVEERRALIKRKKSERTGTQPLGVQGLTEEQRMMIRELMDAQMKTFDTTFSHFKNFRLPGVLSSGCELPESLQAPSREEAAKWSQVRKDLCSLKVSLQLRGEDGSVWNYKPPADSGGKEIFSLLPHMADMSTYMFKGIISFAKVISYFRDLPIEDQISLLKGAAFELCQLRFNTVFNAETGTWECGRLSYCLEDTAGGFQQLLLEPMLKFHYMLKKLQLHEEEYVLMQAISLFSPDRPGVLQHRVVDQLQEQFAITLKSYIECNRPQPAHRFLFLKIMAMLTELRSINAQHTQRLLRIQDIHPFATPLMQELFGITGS
Peroxisome proliferator-activated receptor gamma (Homo sapiens), sequence (P37231 whole entry, looked up): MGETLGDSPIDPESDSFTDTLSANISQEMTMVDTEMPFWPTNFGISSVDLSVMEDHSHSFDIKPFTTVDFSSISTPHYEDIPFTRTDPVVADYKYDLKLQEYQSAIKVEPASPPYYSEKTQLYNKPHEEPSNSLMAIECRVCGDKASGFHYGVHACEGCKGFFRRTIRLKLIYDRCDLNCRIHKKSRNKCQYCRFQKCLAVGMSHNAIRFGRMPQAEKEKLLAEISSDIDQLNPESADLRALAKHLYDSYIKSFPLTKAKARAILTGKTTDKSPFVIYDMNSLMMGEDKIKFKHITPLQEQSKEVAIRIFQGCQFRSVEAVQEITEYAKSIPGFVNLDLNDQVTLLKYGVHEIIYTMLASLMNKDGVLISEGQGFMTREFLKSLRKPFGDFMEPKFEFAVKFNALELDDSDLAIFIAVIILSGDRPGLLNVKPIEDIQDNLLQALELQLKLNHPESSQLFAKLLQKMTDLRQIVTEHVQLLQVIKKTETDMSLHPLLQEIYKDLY
Estrogen receptor beta (Homo sapiens), sequence (Q92731 whole entry, looked up, the tested form may be a part): as the sequence (Q92731 whole entry, looked up, the tested form may be a part) above
Glucocorticoid receptor (Homo sapiens), sequence (P04150 whole entry, looked up): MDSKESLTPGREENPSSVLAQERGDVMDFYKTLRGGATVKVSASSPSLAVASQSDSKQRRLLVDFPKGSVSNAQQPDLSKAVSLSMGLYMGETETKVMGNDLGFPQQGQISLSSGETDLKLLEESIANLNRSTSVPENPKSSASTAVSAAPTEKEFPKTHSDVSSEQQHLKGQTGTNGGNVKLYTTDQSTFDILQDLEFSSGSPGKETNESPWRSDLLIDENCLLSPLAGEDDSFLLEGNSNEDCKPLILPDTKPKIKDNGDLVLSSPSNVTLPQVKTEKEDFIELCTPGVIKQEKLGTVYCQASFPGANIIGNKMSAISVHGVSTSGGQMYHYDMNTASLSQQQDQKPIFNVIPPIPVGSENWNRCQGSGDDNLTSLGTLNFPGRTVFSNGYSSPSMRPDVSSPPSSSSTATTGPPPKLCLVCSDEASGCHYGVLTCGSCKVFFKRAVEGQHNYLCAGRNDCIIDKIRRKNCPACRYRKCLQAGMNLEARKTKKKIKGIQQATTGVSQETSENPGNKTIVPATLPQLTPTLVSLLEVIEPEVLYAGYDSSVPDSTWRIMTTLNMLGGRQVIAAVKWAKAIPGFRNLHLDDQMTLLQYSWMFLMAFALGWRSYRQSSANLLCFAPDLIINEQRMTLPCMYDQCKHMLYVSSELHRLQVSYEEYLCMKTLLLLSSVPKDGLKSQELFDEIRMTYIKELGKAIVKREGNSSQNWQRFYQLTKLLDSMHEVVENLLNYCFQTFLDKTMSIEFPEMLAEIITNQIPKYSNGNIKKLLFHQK
Retinoic acid receptor alpha (Homo sapiens), sequence (P10276 whole entry, looked up): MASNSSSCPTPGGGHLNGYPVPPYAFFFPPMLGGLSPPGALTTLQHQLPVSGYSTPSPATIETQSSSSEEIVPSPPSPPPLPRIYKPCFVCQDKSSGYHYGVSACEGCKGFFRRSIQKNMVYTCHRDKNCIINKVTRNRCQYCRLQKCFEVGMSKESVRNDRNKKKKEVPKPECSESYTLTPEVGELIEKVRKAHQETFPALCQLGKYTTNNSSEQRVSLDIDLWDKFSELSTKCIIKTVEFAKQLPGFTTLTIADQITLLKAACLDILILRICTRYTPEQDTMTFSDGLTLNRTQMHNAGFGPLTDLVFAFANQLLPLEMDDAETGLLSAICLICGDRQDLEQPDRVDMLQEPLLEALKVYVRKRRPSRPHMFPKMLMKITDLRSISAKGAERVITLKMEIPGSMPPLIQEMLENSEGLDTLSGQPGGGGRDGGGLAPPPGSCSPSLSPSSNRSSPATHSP

Regarding `Cc1ccc(C)c(OCCCC(C)(C)C(=O)O)c1`, the result in experiment [1] was inactive.

As to `Oc1ccc(-c2ccccc2)c(Cl)c1`, the call in experiment [2], in [3] and in [5] was inactive. In experiment [4], the AC50 was 16.3 µM (active).

For `COc1ccc(C(=O)c2ccccc2)c(O)c1`, the AC50 in experiment [6] was 16.4 µM (active).

Take `C=C1C[C@H]2[C@@H]3C=C(C)C4=CC(=O)CC[C@]4(C)[C@H]3CC[C@]2(C)[C@@]1(OC(C)=O)C(C)=O`: the result in [7], in experiment [11] and in experiment [5] was inactive. Further, the AC50 in [8] was 6.25 µM (active); in experiment [9] it was 5.8 µM (active); in experiment [10] it was 16.9 µM (active); in experiment [12], 0.00144 µM (active); in experiment [13] it was 4.1 µM (active).

As for `c1ccc(Nc2cccc3ccccc23)cc1`, the concentration at half-maximal activity (AC50) in experiment [7] is 35.2 µM (active); in [14] it was 24.8 µM (active); in experiment [10], 47.1 µM (active); in [11], 29.1 µM (active). In addition, in experiment [5], the result was inactive.

Take `CCN1CN(CC)CN(CC)C1`: the molecule was classed as inactive in [7], in [10], in [11] and in [5].

As to `Cc1ccc([N+](=O)[O-])cc1N`, the molecule was called inactive in experiment [7], in [14], in [10], in experiment [15], in experiment [13] and in experiment [5]. Further, the molecule was called inactive in experiment [16].

With `CCCC(CC)c1ccccc1` (centres undefined), the outcome in experiment [7], in experiment [14], in experiment [10], in experiment [11], in experiment [2] and in experiment [12] was inactive.

For `Oc1ccccc1Cc1ccccc1O`, the molecule was classed as inactive in experiment [7] and in experiment [5]. The concentration at half-maximal activity (AC50) in experiment [14] was 23.4 µM (active); in [10], 53.4 µM (active); in [11] it was 31.6 µM (active).

With `CCCC=C(C=O)CC`, the molecule was classed as inactive in experiment [7], in experiment [10] and in experiment [11].

Take `CCCCCCCCCCCCc1ccc(O)cc1`: the AC50 was 2.48 µM (active) in experiment [7], 1.86 µM (active) in experiment [14], 1.14 µM (active) in experiment [10] and 0.853 µM (active) in experiment [11]. Besides, the result in [13] and in [5] was inactive.

Consider `CCCCC(CC)COC(=O)/C=C/c1ccc(OC)cc1` (centres undefined), for which the call in experiment [7] and in experiment [9] was inactive. The AC50 in experiment [8] was 50 µM (active).

`CCCCC/C=C\C/C=C\CCCCCCCC(=O)O`: the molecule was classed as inactive in [7], in [17] and in experiment [18]. For the same molecule, the results for the AC50 in experiment [2], in experiment [13] and in [5] were 13.1 µM (active), 4.88 µM (active) and 6.85 µM (active), respectively.

As to `CCCCCCCCCCCC(=O)N(C)CC(=O)O`, the outcome in [7], in [10], in experiment [11] and in experiment [5] was inactive.

`CC(C)c1cc(C(C)C)cc(C(C)C)c1`: the result in experiment [7], in experiment [14], in experiment [10], in experiment [11], in experiment [13] and in experiment [5] was inactive.
